From PubChem BioAssay come the findings set out here.

Molecules are shown by their SMILES. A number with no mark means an inactive call. No rule for the calls is given here.

For the first assay, the target named is Botulinum neurotoxin type A (Clostridium botulinum) (UniProt P0DPI0). Kind of assay: BoNT/A light chain protease inhibitors, biochemical, multiplex microsphere flow cytometry, validation set (AID 588460). Particulars: at 10 µM, hits give high values.
Chain of Botulinum neurotoxin type A (Clostridium botulinum) (P0DPI0 whole entry, looked up): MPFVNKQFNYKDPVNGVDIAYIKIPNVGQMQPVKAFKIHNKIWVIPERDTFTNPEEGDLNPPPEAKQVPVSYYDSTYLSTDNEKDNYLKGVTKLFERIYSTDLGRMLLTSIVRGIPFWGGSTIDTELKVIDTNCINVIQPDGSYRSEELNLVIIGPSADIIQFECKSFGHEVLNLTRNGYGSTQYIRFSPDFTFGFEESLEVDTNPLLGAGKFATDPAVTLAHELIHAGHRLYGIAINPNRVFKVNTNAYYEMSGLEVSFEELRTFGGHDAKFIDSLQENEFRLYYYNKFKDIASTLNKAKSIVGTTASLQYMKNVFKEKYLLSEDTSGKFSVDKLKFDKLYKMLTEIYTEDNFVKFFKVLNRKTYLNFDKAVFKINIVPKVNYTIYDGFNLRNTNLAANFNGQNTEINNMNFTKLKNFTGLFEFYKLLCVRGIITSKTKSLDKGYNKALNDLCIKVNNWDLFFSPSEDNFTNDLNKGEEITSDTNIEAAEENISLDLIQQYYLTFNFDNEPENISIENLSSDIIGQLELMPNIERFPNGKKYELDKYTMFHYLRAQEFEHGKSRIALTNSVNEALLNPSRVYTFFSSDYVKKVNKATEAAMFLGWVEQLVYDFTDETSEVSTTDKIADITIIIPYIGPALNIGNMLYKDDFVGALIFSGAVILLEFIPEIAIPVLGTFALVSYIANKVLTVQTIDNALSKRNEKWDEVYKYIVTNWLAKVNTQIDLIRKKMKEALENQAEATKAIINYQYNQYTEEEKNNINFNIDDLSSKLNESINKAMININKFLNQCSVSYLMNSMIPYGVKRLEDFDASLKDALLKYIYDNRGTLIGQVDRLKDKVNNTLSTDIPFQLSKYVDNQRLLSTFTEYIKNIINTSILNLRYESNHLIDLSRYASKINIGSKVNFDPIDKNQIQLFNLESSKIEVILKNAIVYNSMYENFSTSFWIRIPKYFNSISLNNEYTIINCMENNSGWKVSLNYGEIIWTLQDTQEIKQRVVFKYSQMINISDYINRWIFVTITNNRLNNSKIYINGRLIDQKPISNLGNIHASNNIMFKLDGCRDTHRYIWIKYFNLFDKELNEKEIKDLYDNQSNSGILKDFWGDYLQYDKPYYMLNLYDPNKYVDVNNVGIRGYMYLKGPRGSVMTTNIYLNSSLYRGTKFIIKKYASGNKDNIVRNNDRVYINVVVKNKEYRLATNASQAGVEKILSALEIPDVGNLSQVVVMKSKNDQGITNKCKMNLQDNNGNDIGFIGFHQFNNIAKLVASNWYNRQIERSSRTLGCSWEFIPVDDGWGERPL
On to `CC(C)c1ccc2[nH]c3c(c2c1)CCCC3=O`, for which the inhibition was -0.8%.

On to `COc1ccc(C(=O)NCCC2=CCCCC2)cc1[N+](=O)[O-]`, for which the inhibition was -1.5%. Same read-out and setting: next, `Cc1coc2c1c(C)cc1oc(=O)c(Cc3ccccc3)c(C)c12`: -0.5%; `COc1cc(C(=O)Nc2cccc(-c3nnc(-c4ccco4)o3)c2)ccc1OC(C)=O`: 2.1%. The same measure, in the same setting: for `CN(C)CCOc1ccccc1Cc1ccccc1` the value was 1.6%; for `O=C(CCC(=O)c1cccs1)c1cccs1`, -1.4%. On the same count and under the same terms, for `COc1ccc2cc([C@H](C)C(=O)O)ccc2c1` the value was -0.1%. Turning to `Cc1ccccc1NC(=O)C1c2ccccc2Oc2ccccc21`, the inhibition is -0.3%.

On to `CCn1c2ccccc2c2cc(CC(N)=O)ccc21`, for which the inhibition was -0.6%. For the compound `O=C(N1CCCC1)C12CC3CC(C1)CC(C(=O)N1CCCC1)(C3)C2`, the inhibition is -2.5%. As to `O=C(NCCCCCc1nc2ccccc2[nH]1)c1ccccc1Cl`, the inhibition was 0.3%.

For the compound `Nc1cnn(C2OC(CO)C(O)C2O)c(=O)n1` (stereo not drawn), the inhibition is 0%. Still for that read-out and setting: next, `COc1ccc(-c2onc(C)c2-c2ccc(C(=O)OC(C)C)o2)c(O)c1`: 0.9%; `O=C(/C=C/c1ccccc1)NC(=O)c1ccccc1O`: -1.7%. On the same count and under the same terms, next, `COc1cc2c(cc1OC)C(C)=NC1(CCCCC1)C2`: 4.8%.

The target of a further assay is Lethal factor (Bacillus anthracis) (UniProt P15917). Kind of assay: Bacillus anthracis lethal factor inhibition, microsphere flow cytometry protease assay, validation at 10 µM (AID 588461). The note with it: multiplex microsphere protease cleavage assay, hits give high values.
Chain of Lethal factor (Bacillus anthracis) (P15917 whole entry, looked up): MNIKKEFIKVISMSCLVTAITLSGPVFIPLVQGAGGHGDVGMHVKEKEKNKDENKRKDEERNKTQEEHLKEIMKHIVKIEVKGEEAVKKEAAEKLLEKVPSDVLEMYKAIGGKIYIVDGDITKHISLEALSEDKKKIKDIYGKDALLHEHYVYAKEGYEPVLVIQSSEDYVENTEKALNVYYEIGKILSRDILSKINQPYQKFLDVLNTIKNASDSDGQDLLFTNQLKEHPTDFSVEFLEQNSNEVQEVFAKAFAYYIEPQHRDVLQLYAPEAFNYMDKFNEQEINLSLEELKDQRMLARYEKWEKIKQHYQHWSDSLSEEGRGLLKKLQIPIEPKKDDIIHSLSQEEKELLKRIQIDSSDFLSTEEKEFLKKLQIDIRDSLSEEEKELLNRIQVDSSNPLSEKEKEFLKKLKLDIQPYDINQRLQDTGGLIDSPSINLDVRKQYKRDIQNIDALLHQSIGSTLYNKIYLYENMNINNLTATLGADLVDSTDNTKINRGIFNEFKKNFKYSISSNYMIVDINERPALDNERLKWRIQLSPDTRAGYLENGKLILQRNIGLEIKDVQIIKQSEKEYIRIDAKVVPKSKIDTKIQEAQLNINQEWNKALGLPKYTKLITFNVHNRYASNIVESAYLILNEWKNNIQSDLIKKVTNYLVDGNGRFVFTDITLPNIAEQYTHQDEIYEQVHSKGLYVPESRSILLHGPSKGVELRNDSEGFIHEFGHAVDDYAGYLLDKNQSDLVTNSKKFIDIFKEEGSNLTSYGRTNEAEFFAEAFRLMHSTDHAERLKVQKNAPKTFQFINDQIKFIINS
Regarding `Nc1nc(Cl)nc2c1ncn2[C@@H]1O[C@H](CO)[C@@H](O)[C@H]1O`, the inhibition is -6.9%. Same read-out and setting: for `N/C(=N\OC(=O)c1cccc(Br)c1)c1ccncc1` the value was -3.1%; for `O=C(O)CCn1cnc2ccccc2c1=O`, -3.5%; for `NC(N)=N/N=C/c1ccc(OS(=O)(=O)c2ccccc2)cc1`, -1.4%. With `Oc1[nH]c2ccccc2c1C1=NCCCC1`, the inhibition was -8.7%. On the same count and under the same terms, for `O=C(NCC1CCCCN1)c1cc(OCC(F)(F)F)ccc1OCC(F)(F)F` (stereo not drawn) the value was -2%; for `CC(C)OC(=O)C1C(=O)CC(C)(O)C(C(=O)OC(C)C)C1c1cccc(O)c1` (stereo not drawn), -2.7%. Same read-out and setting: for `COC(=O)c1[nH]c2ccccc2c1NC(=O)CN1CCN(C/C=C/c2ccccc2)CC1` the value was -4.7%; for `O=C(C1CCCCC1)N1CC(=O)N2CCc3ccccc3C2C1` (stereo not drawn), 3.9%; for `COC1CCCCC1Nc1ccc(C)c(C)c1` (stereo not drawn), -5.5%.

With `COc1ccc2[nH]c(=O)c(CNC3CCCCC3)cc2c1`, the inhibition is -0.1%. For `O=C(N1CCCCC1)C1(c2ccccc2)CCOCC1`, the inhibition was -2.1%.

`C#CCN1C(=O)C(O)(c2c(C)[nH]c3ccccc23)c2ccccc21` (stereo not drawn): the inhibition was -3.2%.

On to `Cc1nc(-c2coc3c(CN(C)C)c(O)ccc3c2=O)cs1`, for which the inhibition is 10.3%.

In the case of `CCOC(=O)N1CCc2[nH]c3ccc(C)cc3c2C1`, the inhibition was 1.9%. Still for that read-out and setting: for `O=C(Nc1ccc(N2CCOCC2)cc1)c1ccc(-c2ccccc2[N+](=O)[O-])o1` the value was -10.4%; for `CC1(C)CC(CC(=O)Nc2nccs2)(c2ccccc2)CCO1` (stereo not drawn), -1.9%. `COc1ccc2cc(-c3nc4ccccc4n3C)c(=O)oc2c1`: the inhibition is 1%. The same measure, in the same setting: for `COc1cc2c(cc1OC)CN(C(=O)c1ccc(S(=O)(=O)N(C)c3ccccc3)cc1)CC2` the value was 3.4%; for `COC(=O)c1ccc(C(=O)OC)c(NC(=O)C(C)C)c1`, -1.4%; for `Cc1cccc(C(=O)c2cccc(C)c2)c1`, -11.4%.

Regarding `CCO/C([O-])=N/c1c[n+](N2CCOCC2)no1`, the inhibition was -5.4%. The same measure, in the same setting: next, `COc1ccc(C(C)=O)c2c1OCCO2`: 0.8%; `COC(=O)c1[nH]c2ccc(F)cc2c1NC(=O)C1=COCCO1`: -4.9%; `CC(=O)N/C(=C/c1ccc2c(c1)OCO2)C(=O)NCCO`: 1%. For `CC(C)c1ccc2[nH]c3c(c2c1)CCCC3=O`, the inhibition was -3.4%. Consider `COc1ccc(C(=O)NCCC2=CCCCC2)cc1[N+](=O)[O-]`, for which the inhibition was -4.6%. The same measure, in the same setting: next, `Cc1coc2c1c(C)cc1oc(=O)c(Cc3ccccc3)c(C)c12`: -4.3%; `COc1cc(C(=O)Nc2cccc(-c3nnc(-c4ccco4)o3)c2)ccc1OC(C)=O`: 0.6%; `CN(C)CCOc1ccccc1Cc1ccccc1`: 3.4%.

Take `O=C(CCC(=O)c1cccs1)c1cccs1`: the inhibition was -3.3%. Still for that read-out and setting: next, `COc1ccc2cc([C@H](C)C(=O)O)ccc2c1`: -2.6%; `Cc1ccccc1NC(=O)C1c2ccccc2Oc2ccccc21`: 6.3%.
